Records with an inconclusive call do not appear. Active and inactive are the calls of the source. Unless noted, calls follow the shape of the dose curve; as a rule, active = well fitted curve in the direction sought with a large enough effect in the repeat runs; inconclusive = weak or mixed curves; inactive = no such curve, though single readings can be large; an effect the other way counts as inactive or inconclusive.
Assays:
[1] = qHTS assay to identify small molecule antagonists of the retinoid acid receptor (RAR) signaling pathway - cell viability counter screen (AID 1159551); also: nearly all actives have a fitted effect of over 35% in size
Method in brief: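 Cytotoxicity counter screen: ATP content quantified by CellTiter-Glo luminescence in C3RL4 cells treated 6 hr at 37 C with compound and retinol (1 uM final). Cells plated at 1,000/well and cultured overnight before dosing.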

[2] = qHTS assay to identify small molecule antagonists of the retinoic acid receptor (RAR) signaling pathway (AID 1159552; also: nearly all actives have a fitted effect of over 50% in size)
Method in brief: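 Readout: luciferase luminescence, 30 min post-reagent at RT. Setup: C3RL4 RARE reporter cells, compounds plus retinol 1 uM final, 6 hr incubation at 37 C and 5% CO2.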

[3] = qHTS assay to identify small molecule agonists of the retinoic acid receptor (RAR) signaling pathway (AID 1159553); also: potency is read from the fitted curve at half-maximal effect
Method in brief: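 Luminescence was measured 30 min after luciferase reagent addition at room temperature. Before that, C3RL4 reporter cells (1,000 per well, plated overnight) were treated with compound for 6 hr at 37 C and 5% CO2.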

[4] = target: Luciferin 4-monooxygenase (Photinus pyralis) (UniProt P08659); experiment: qHTS assay to identify small molecule inhibitors of firefly luciferase (AID 1224835); also: nearly all actives have a fitted effect of over 25% in size; also: potency is read from the fitted curve at half-maximal effect
Method in brief: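 Quantitative HTS format; KM concentrations of both substrates. Purified P. pyralis FLuc activity quantified from luminescence images.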

[5] = qHTS assay to identify small molecule agonists of the constitutive androstane receptor (CAR) signaling pathway - cell viability counter screen (AID 1224836); also: nearly all actives have a fitted effect of over 45% in size
Method in brief: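 Compound titrations (15 concentrations) went onto HepG2-CYP2B6-hCAR cells 4 h after seeding, alongside PK11195 at a final 0.75 uM; a 23 h, 37 C/5% CO2 incubation preceded CellTiter-Fluor viability measurement.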

[6] = qHTS assay to identify small molecule antagonists of the constitutive androstane receptor (CAR) signaling pathway - cell viability counter screen (AID 1224837); also: nearly all actives have a fitted effect of over 45% in size
Method in brief: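 Cytotoxicity counter-screen: CellTiter-Fluor fluorescence after 23 h compound exposure (15-point qHTS) in double-stable HepG2-CYP2B6-hCAR cells, with 50 nM CITCO added.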

[7] = target: Nuclear receptor subfamily 1 group I member 3 (Homo sapiens) (UniProt Q14994); experiment: qHTS assay to identify small molecule antagonists of the constitutive androstane receptor (CAR) signaling pathway (AID 1224838);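 also: HepG2 cells stably expressing hCAR with CYP2B6 luciferase reporter stimulated by CITCO; nearly all actives have a fitted effect of over 40% in size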
Method in brief: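 Antagonism measured as luciferase signal (ONE-Glo, 30 min, room temperature) in CAR-stimulated cells: HepG2-CYP2B6-hCAR double-stable line exposed 24 hr at 37 C to compound in a 15-point series plus 50 nM CITCO.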

[8] = target: Nuclear receptor subfamily 1 group I member 3 (Homo sapiens) (UniProt Q14994); experiment: qHTS assay to identify small molecule agonists of the constitutive androstane receptor (CAR) signaling pathway (AID 1224839); also: nearly all actives have a fitted effect of over 15% in size; also: potency is read from the fitted curve at half-maximal effect;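 as to activation: HepG2 cells stably carrying human CAR and a CYP2B6 luciferase reporter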
Method in brief: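 In this screen, CAR-driven CYP2B6 promoter activity is measured by luminescence in HepG2-CYP2B6-hCAR cells after 24 h with test compounds and 0.75 uM PK11195 (final concentration).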

[9] = qHTS assay to identify small molecule antagonists of the estrogen related receptor signaling pathway with the pleiotropic PPARgamma coactivator (PGC) from Tox21 10K library - cell viability counter screen (AID 1224840; active = well fitted cell-killing curve with a large enough effect in the repeat runs, not every such curve was filed as active; also: nearly all actives have a fitted effect of over 40% in size)
Method in brief: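 Counter-screen for cytotoxicity: after 17.5 h compound exposure at 37 C, CellTiter-Fluor reagent added to PGC/ERR cells for 30 min and fluorescence read. Cells were seeded at 2,000 per well 6 h before dosing.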

[10] = qHTS assay to identify small molecule antagonists of the estrogen related receptor signaling pathway with the pleiotropic PPARgamma coactivator (PGC) from Tox21 10K library (AID 1224841; call rule not given here; also: actives are mostly falling curves and most rising ones were filed inactive; nearly all actives have a fitted effect of over 50% in size)
Method in brief: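 Luminescence (One-Glo, 30 min at room temperature) after 18 h compound treatment at 37 C of PGC/ERR reporter cells plated at 2,000 cells/well and settled 6 h beforehand.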

[11] = qHTS assay to identify small molecule agonists of the estrogen related receptor signaling pathway with the pleiotropic PPARgamma coactivator (PGC) from Tox21 10K library (AID 1224842); also: nearly all actives have a fitted effect of over 15% in size
Method in brief: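 PGC/ERR reporter cells (NTP line) were seeded 2,000 per well, rested 6 h at 37 C/5% CO2, then pin-dosed with compounds in DMSO for 18 h at 37 C; luciferase read by One-Glo luminescence after 30 min at room temperature.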

[12] = qHTS assay to identify small molecule agonists of the hypoxia (HIF-1) signaling pathway - cell viability counter screen (AID 1224844; calls by dose curve; also: nearly all actives have a fitted effect of over 50% in size)
Method in brief: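 Cytotoxicity measured by CellTiter-Glo ATP luminescence in the wells also read for beta-lactamase signal. Cells were HRE-bla ME-180 (2,000/well, 0.5% dialyzed FBS), exposed to compounds for 17 h at 37C.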

[13] = qHTS assay to identify small molecule agonists of H2AX (AID 1224845; active = well fitted activation curve with a large enough effect in the signal ratio in the repeat runs, not every such curve was filed as active; the % refers to the signal ratio)
Method in brief: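 Wild-type CHO-K1 cells plated overnight, then exposed 3 hr at 37C to compounds at 15 concentrations (0.76% DMSO). Lysed, then HTRF anti-pH2AX(S139)-cryptate/anti-H2AX-d2 detection after 24 hr at room temperature; emissions 665 and 620 nm.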

[14] = qHTS assay to identify small molecule agonists of the hypoxia (HIF-1) signaling pathway (AID 1224846; active = well fitted activation curve with a large enough effect in the signal ratio in the repeat runs, not every such curve was filed as active; the % refers to the signal ratio)
Method in brief: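 Compounds added to ME-180 cells carrying hypoxia-response-element beta-lactamase reporter (0.5% dialyzed FBS, 5 h preplating), 17 h at 37C; agonist activity detected by CCF4-AM B/G FRET read-out.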

[15] = qHTS assay to identify small molecule agonists of H2AX - cell viability counter screen (AID 1224847; calls by dose curve; also: top concentration of the series differs between compounds; nearly all actives have a fitted effect of over 30% in size)
Method in brief: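 Read-out: CellTiter-Glo luminescence, 30 min RT. Cells: wild-type CHO-K1, 1000/well, 10% FBS, plated overnight at 37C. Treatment: 15 concentrations, 3 hr, 37C, 0.76% DMSO.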

[16] = qHTS assay to identify small molecule agonists of the estrogen related receptor (ERR) signaling pathway from Tox21 library (AID 1224849; calls by dose curve; also: nearly all actives have a fitted effect of over 15% in size); settings: ERR reporter cell line, ONE-Glo luciferase, 18 h; at 92.4 µM (top of the series) unless noted
Method in brief: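 Luminescent agonist read-out (One-Glo, 30-minute room-temperature incubation) following 18-hour compound treatment at 37 C of the ERR cell line, which had been plated 6 hours before dosing.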

[17] = qHTS RealTime-Glo MT Cell Viability Assay in HepG2 cells - 24 hour (AID 1224867); also: nearly all actives have a fitted effect of over 50% in size
Method in brief: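 HepG2 suspension premixed with RealTime-Glo reagents is plated at 600 cells per well and left 5 h at 37 C/5% CO2. Compounds in DMSO then go in, and bioluminescence reflecting viable cell number is recorded over 40 h.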

[18] = qHTS assay to identify small molecule antagonists of the estrogen related receptor (ERR) signaling pathway from Tox21 library - cell viability counter screen (AID 1224834); also: nearly all actives have a fitted effect of over 30% in size
Method in brief: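 CellTiter-Fluor fluorescence, read after 30 min at 37 C, measures viability of ERR cells. Cells plated at 2,000/well and incubated 6 h before pin-tool compound addition, then exposed 17.5 hours at 37 C.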

[19] = target: Thyrotropin receptor (Homo sapiens) (UniProt P16473); experiment: qHTS assay to identify small molecule agonists of the thyroid stimulating hormone receptor (TSHR) signaling pathway (AID 1224843; calls by dose curve; also: nearly all actives have a fitted effect of over 45% in size)
Method in brief: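 Compounds are titrated over 15 concentrations, in triplicate, onto TSHR-HEK293 cells seeded at 800/well. Plates sit 30 min at room temperature before cAMP-d2 and anti-cAMP cryptate are added; signal is read after a further hour.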
% is scaled to controls: 0 for no effect and ±100 for the full control effect.

Nuclear receptor subfamily 1 group I member 3 (Homo sapiens), sequence (Q14994 whole entry, looked up): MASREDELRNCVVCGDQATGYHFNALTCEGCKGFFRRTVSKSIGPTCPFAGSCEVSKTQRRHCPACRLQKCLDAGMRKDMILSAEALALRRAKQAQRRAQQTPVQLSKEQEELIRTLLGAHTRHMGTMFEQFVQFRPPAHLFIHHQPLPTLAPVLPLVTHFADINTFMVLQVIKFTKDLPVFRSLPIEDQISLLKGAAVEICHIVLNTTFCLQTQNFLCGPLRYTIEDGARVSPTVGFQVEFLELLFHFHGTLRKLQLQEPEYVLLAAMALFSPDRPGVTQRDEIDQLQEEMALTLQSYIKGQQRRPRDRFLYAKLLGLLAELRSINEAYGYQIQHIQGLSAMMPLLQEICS
Luciferin 4-monooxygenase (Photinus pyralis), sequence (P08659 whole entry, looked up): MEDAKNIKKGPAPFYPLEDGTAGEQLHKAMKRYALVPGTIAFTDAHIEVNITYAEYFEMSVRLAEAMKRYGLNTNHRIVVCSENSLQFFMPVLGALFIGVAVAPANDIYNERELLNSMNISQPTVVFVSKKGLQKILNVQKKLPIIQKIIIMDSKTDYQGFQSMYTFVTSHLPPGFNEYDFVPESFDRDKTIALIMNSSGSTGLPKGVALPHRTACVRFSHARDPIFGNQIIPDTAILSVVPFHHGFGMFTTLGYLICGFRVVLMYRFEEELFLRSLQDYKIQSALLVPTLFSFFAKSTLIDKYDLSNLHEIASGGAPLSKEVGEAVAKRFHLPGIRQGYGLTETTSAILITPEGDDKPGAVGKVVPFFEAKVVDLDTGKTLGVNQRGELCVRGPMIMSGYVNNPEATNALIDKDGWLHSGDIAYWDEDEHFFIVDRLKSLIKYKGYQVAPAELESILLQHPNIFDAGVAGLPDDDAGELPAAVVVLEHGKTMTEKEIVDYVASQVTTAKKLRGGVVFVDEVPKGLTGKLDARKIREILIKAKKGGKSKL
Thyrotropin receptor (Homo sapiens), sequence (P16473 whole entry, looked up): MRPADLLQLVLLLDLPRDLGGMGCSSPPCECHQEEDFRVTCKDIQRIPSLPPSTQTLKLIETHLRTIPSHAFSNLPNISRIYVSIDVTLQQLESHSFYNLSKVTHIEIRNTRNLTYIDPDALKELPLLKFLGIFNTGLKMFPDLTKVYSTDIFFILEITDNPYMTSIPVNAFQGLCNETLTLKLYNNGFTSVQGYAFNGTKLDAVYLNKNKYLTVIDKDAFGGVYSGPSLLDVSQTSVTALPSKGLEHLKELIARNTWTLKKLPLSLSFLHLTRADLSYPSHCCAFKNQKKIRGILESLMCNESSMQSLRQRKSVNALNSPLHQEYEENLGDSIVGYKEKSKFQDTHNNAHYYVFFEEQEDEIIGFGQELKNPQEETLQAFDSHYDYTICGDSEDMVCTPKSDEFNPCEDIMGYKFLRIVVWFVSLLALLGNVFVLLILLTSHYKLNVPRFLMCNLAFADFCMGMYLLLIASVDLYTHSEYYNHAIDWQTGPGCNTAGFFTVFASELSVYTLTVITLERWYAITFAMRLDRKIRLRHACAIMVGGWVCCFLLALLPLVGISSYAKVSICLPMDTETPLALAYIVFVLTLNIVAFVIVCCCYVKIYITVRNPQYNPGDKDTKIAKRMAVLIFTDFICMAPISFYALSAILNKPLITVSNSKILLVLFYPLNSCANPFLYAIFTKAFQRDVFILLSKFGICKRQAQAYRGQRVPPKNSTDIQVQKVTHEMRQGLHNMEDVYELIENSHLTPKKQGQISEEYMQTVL

CCCCCCCC(=O)N(C)C
inactive: outcome [1] | outcome [2] | Potency [3] | Potency [4] | outcome [5] | outcome [6] | outcome [7] | Potency [8] | outcome [9] | Potency [10] | Potency [11] | outcome [12] | outcome [13] | outcome [14] | outcome [15] | activity change, positive = activation [16] 2.8% | outcome [17]

O=S(=O)(O)c1cc(I)c(O)c2ncccc12
inactive: outcome [1] | outcome [2] | Potency [3] | outcome [18] | outcome [5] | outcome [6] | outcome [9] | Potency [10] | Potency [11] | Potency [19] | outcome [12] | outcome [14] | outcome [15] | activity change, positive = activation [16] 2.69% [at 42.5 µM] | outcome [17]

CN(C)CCCN(C)C
inactive: activity change, negative = cytotoxicity [1] -1.41% [at 8.39 µM] | activity, negative = inhibition [2] 0.227% [at 8.39 µM] | activation [3] 0.0534% [at 8.36 µM] | viability change, negative = cytotoxic [5] -1.97% [at 8.39 µM] | activity change, negative = cytotoxicity [6] 1.66% [at 8.39 µM] | activation [8] -0.471% [at 8.39 µM] | viability change, negative = cytotoxic [9] 4.04% [at 8.39 µM] | activation [19] -10.3% [at 8.39 µM] | activity change, negative = cytotoxicity [12] 11.5% [at 6.97 µM] | activation (H2AX phosphorylation) [13] 0.536% [at 14 µM] | activity change, negative = cytotoxicity [15] 0.19% [at 14 µM] | activity change, negative = cytotoxicity [17] 0.293% [at 6.97 µM]

CCOC(=O)c1ccc(N(C)C)cc1
inactive: outcome [1] | outcome [2] | outcome [5] | outcome [6] | outcome [7] | outcome [9] | outcome [12] | outcome [13] | outcome [14] | outcome [15] | outcome [17]
active: Potency [3] 15.4 µM | Potency [4] 35.6 µM | Potency [8] 30.6 µM

CCN(CC)CC(=O)Oc1ccc(NC(C)=O)cc1
inactive: outcome [1] | outcome [2] | Potency [3] | Potency [4] | outcome [5] | outcome [6] | Potency [8] | outcome [9] | Potency [19] | outcome [12] | outcome [13] | outcome [14] | outcome [15] | outcome [17]

N#Cc1cc(NC(=O)C(=O)O)c(Cl)c(NC(=O)C(=O)O)c1
inactive: outcome [1] | outcome [2] | Potency [3] | Potency [4] | outcome [5] | outcome [6] | outcome [9] | Potency [19] | outcome [12] | outcome [13] | outcome [14] | outcome [15] | outcome [17]

CCCCCCCCC1CO1 (stereo not drawn)
inactive: outcome [1] | outcome [2] | Potency [3] | outcome [5] | outcome [6] | outcome [7] | Potency [8] | outcome [9] | Potency [19] | outcome [12] | outcome [13] | outcome [15] | outcome [17]
